Results as given in PubChem BioAssay AID1159580 (chemical genetic matrix, 2015).
The campaign covered roughly 5,500 compounds. About 2,000 (36%) were called active. Roughly 18% stayed inconclusive and do not appear here. No stated cut-off is given here; in the data, active means normalized growth mostly below about 0.91 (no sharp cut-off); inconclusive means no clear call, values can overlap the other calls; inactive means mostly above about 0.92. The list shows a part of the results.

Experiment: chemical genetic growth profiling, strain panel (AID 1159580);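 further: tested at 20 µM; growth read once vehicle control cultures reached saturation at 30 °C; 1 = growth at the plate median or of vehicle wells; lower values mean less growth of the strain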
Conditions: growth OD

Measured: normalized growth

OCc1ccccc1O[C@@H]1O[C@H](CO)[C@@H](O)[C@H](O)[C@H]1O
inactive: S. cerevisiae deletion strains, locus YJR066W, strain TOR1, active compounds read low 0.94 | S. cerevisiae deletion strains, locus YKL009W, strain mrt4, active compounds read low 1.01 | S. cerevisiae deletion strains, locus YKL068W, active compounds read low 0.98 | S. cerevisiae deletion strains, locus YKL085W, strain MDH1 (second series), active compounds read low 0.973 | S. cerevisiae deletion strains, locus YKL085W, strain MDH1, active compounds read low 0.973 | S. cerevisiae deletion strains, locus YKL160W, strain elf1, active compounds read low 0.993 | S. cerevisiae deletion strains, locus YKL190W, strain CNB1, active compounds read low 0.988 | S. cerevisiae deletion strains, locus YKR001C, strain vps1, active compounds read low 0.985 | S. cerevisiae deletion strains, locus YKR026C, strain gcn3, active compounds read low 1 | S. cerevisiae deletion strains, locus YKR091W, strain srl3, active compounds read low 0.994 | S. cerevisiae deletion strains, locus YLL001W, strain dnm1, active compounds read low 0.975 | S. cerevisiae deletion strains, locus YLL026W, active compounds read low 0.999 | S. cerevisiae deletion strains, locus YLL041C, strain sdh2, active compounds read low 0.991 | S. cerevisiae deletion strains, locus YLR027C, strain aat2, active compounds read low 1 | S. cerevisiae deletion strains, locus YLR039C, strain RIC1, active compounds read low 0.936 | S. cerevisiae deletion strains, locus YLR058C, strain SHM2, active compounds read low 0.978 | S. cerevisiae deletion strains, locus YLR102C, strain apc9, active compounds read low 0.99 | S. cerevisiae deletion strains, locus YLR113W, strain HOG1, active compounds read low 1.01 | S. cerevisiae deletion strains, locus YLR221C, strain rsa3, active compounds read low 0.991 | S. cerevisiae deletion strains, locus YLR258W, strain gsy2, active compounds read low 0.977 | S. cerevisiae deletion strains, locus YLR262C, strain YPT6 (second series), active compounds read low 0.997 | S. cerevisiae deletion strains, locus YLR262C, strain YPT6, active compounds read low 0.929 | S. cerevisiae deletion strains, locus YLR268W, strain sec22, active compounds read low 0.979 | S. cerevisiae deletion strains, locus YLR320W, strain mms22, active compounds read low 0.999 | S. cerevisiae deletion strains, locus YLR330W, strain CHS5, active compounds read low 0.989 | S. cerevisiae deletion strains, locus YLR342W, strain FKS1 (second series), active compounds read low 1.06 | S. cerevisiae deletion strains, locus YLR342W, strain FKS1, active compounds read low 0.995 | S. cerevisiae deletion strains, locus YLR357W, strain rsc2, active compounds read low 1.02 | S. cerevisiae deletion strains, locus YLR370C, strain arc18, active compounds read low 0.98 | S. cerevisiae deletion strains, locus YLR371W, strain rom2, active compounds read low 0.994 | S. cerevisiae deletion strains, locus YLR384C, strain iki3, active compounds read low 0.989 | S. cerevisiae deletion strains, locus YLR418C, strain cdc73, active compounds read low 1.02 | S. cerevisiae deletion strains, locus YML016C, strain PPZ1, active compounds read low 0.988 | S. cerevisiae deletion strains, locus YML032C, strain rad52, active compounds read low 0.993 | S. cerevisiae deletion strains, locus YML120C, strain ndi1, active compounds read low 1 | S. cerevisiae deletion strains, locus YML124C, strain tub3, active compounds read low 0.992 | S. cerevisiae deletion strains, locus YMR058W, strain fet3, active compounds read low 0.999 | S. cerevisiae deletion strains, locus YMR078C, strain ctf18, active compounds read low 0.987 | S. cerevisiae deletion strains, locus YMR125W, strain sto1, active compounds read low 0.976 | S. cerevisiae deletion strains, locus YMR129W, active compounds read low 1 | S. cerevisiae deletion strains, locus YMR205C, strain PFK2, active compounds read low 1.01 | S. cerevisiae deletion strains, locus YMR223W, strain ubp8, active compounds read low 1.05 | S. cerevisiae deletion strains, locus YMR231W, strain pep5, active compounds read low 0.992 | S. cerevisiae deletion strains, locus YMR263W, strain SAP30, active compounds read low 0.992 | S. cerevisiae deletion strains, locus YMR307W, strain GAS1, active compounds read low 1.06 | S. cerevisiae deletion strains, locus YNL067W, strain RPL9B, active compounds read low 0.968 | S. cerevisiae deletion strains, locus YNL071W, strain lat1, active compounds read low 0.999 | S. cerevisiae deletion strains, locus YNL153C, strain GIM3, active compounds read low 0.951 | S. cerevisiae deletion strains, locus YNL183C, strain NPR1, active compounds read low 0.944 | S. cerevisiae deletion strains, locus YNL209W, strain ssb2, active compounds read low 0.974 | S. cerevisiae deletion strains, locus YNL233W, strain BNI4, active compounds read low 0.974 | S. cerevisiae deletion strains, locus YNL248C, strain rpa49, active compounds read low 0.986 | S. cerevisiae deletion strains, locus YNL250W, strain rad50, active compounds read low 0.99 | S. cerevisiae deletion strains, locus YNL271C, strain bni1, active compounds read low 0.98 | S. cerevisiae deletion strains, locus YNL298W, strain CLA4, active compounds read low 0.994 | S. cerevisiae deletion strains, locus YNL307C, strain MCK1, active compounds read low 0.986 | S. cerevisiae deletion strains, locus YNL322C, strain KRE1 (second series), active compounds read low 0.997 | S. cerevisiae deletion strains, locus YNL322C, strain KRE1, active compounds read low 0.991 | S. cerevisiae deletion strains, locus YNR049C, strain mso1, active compounds read low 0.978 | S. cerevisiae deletion strains, locus YNR052C, strain pop2, active compounds read low 0.998 | S. cerevisiae deletion strains, locus YOL006C, strain TOP1, active compounds read low 0.957 | S. cerevisiae deletion strains, locus YOL012C, strain htz1 1.27 | S. cerevisiae deletion strains, locus YOL147C, strain pex11, active compounds read low 1 | S. cerevisiae deletion strains, locus YOR001W, strain rrp6, active compounds read low 0.998 | S. cerevisiae deletion strains, locus YOR061W, strain CKA2, active compounds read low 0.956 | S. cerevisiae deletion strains, locus YOR069W, strain VPS5, active compounds read low 0.995 | S. cerevisiae deletion strains, locus YOR070C, strain gyp1, active compounds read low 0.995 | S. cerevisiae deletion strains, locus YOR080W, strain dia2, active compounds read low 0.991 | S. cerevisiae deletion strains, locus YOR083W, strain WHI5, active compounds read low 0.999 | S. cerevisiae deletion strains, locus YOR106W, strain vam3, active compounds read low 0.977 | S. cerevisiae deletion strains, locus YOR136W, strain idh2, active compounds read low 0.988 | S. cerevisiae deletion strains, locus YOR144C, strain elg1, active compounds read low 0.99 | S. cerevisiae deletion strains, locus YOR184W, strain ser1, active compounds read low 0.991 | S. cerevisiae deletion strains, locus YOR231W, strain MKK1, active compounds read low 1.01 | S. cerevisiae deletion strains, locus YOR265W, strain rbl2, active compounds read low 1 | S. cerevisiae deletion strains, locus YOR270C, strain vph1, active compounds read low 0.918 | S. cerevisiae deletion strains, locus YOR290C, strain snf2, active compounds read low 0.99 | S. cerevisiae deletion strains, locus YOR316C, strain cot1, active compounds read low 0.975 | S. cerevisiae deletion strains, locus YPL051W, strain arl3, active compounds read low 0.98 | S. cerevisiae deletion strains, locus YPL078C, strain atp4, active compounds read low 0.992 | S. cerevisiae deletion strains, locus YPL106C, strain sse1, active compounds read low 0.991 | S. cerevisiae deletion strains, locus YPL240C, strain hsp82, active compounds read low 0.985 | S. cerevisiae deletion strains, locus YPL241C, strain CIN2, active compounds read low 0.994 | S. cerevisiae deletion strains, locus YPL256C, strain CLN2, active compounds read low 1.03 | S. cerevisiae deletion strains, locus YPR119W, strain clb2, active compounds read low 0.98 | S. cerevisiae deletion strains, locus YPR141C, strain kar3, active compounds read low 0.973 | S. cerevisiae deletion strains, locus YPR163C, strain tif3, active compounds read low 0.992 | S. cerevisiae deletion strains, locus YPR167C, strain met16, active compounds read low 0.997 | S. cerevisiae deletion strains, strain wtn01, active compounds read low 1.01 | S. cerevisiae strains, strain wild type, active compounds read low 0.979
